A number with no mark means an inactive call.
Tested on: Vero E6 infected with SARS-CoV-2
Assay: inhibition of SARS-CoV-2 cytopathic effect; higher = more antiviral protection, active = above 15
Details: 48 h

Structure (SMILES) | inhibition of SARS-CoV-2 cytopathic effect (1 nM) [%] | inhibition of SARS-CoV-2 cytopathic effect (8.33 nM) [%] | inhibition of SARS-CoV-2 cytopathic effect (100 nM) [%] | inhibition of SARS-CoV-2 cytopathic effect (833.33 nM) [%] | inhibition of SARS-CoV-2 cytopathic effect (10000 nM)
Cc1oc(=O)oc1CN1CCN(c2cc3c(cc2F)c(=O)c(C(=O)O)c2n3C(C)S2)CC1 (stereo not given) [prulifloxacin] | 0.31 | -0.69 | -3.24 | -1.97 | -3.69%
CC(C)(C)c1ccc(S(=O)(=O)/C=C/C#N)cc1 | 2.15 | 0.27 | 0.24 | 5.32 | -2.36%
OCCN1CCN(CC/C=C2/c3ccccc3Sc3ccc(Cl)cc32)CC1 [zuclopenthixol] | -1.15 | -3.42 | -1.94 | -3.61 | 8.42%
COc1nc(C)nc(Cl)c1NC1=NCCN1 [moxonidine] | -0.54 | 1.98 | -1.9 | -2.44 | -1.74%
O=P1(NCCCl)OCCCN1CCCl (stereo not given) [ifosfamide] | 0.24 | -2.31 | 0.48 | 0.22 | -0.05%
O=C(c1cc2ccccc2o1)N1CCN(Cc2ccccc2)CC1 [befuraline] | -1.29 | 1.94 | 3.17 | 0.64 | -2.11%
CNCc1cc(-c2ccccc2F)n(S(=O)(=O)c2cccnc2)c1 [vonoprazan] | -3.91 | -1.43 | -1.96 | -1.21 | -4.64%
NCCS [cysteamine] | 1.07 | 0.1 | 0.28 | -1.61 | -4.62%
O=C(O)C(=O)c1cn(Cc2ccccc2)c2ccc(-c3ccc(OC(F)(F)F)cc3)cc12 [tiplaxtinin] | 2.16 | 2.56 | 3.44 | 2.13 | 4.09%
N[C@@H](Cc1cc(CP(=O)(O)O)cc(-c2ccccc2Cl)c1)C(=O)O | 8.76 | 0.31 | 1.79 | 1.85 | 1.74%
COc1cc(N)c(Cl)cc1C(=O)NC1CCN(Cc2ccccc2)CC1 [clebopride] | -1.61 | -0.47 | -0.47 | 6.56 | 0.26%
Cc1ncc(Cl)cc1NCc1ccc(C(=O)N[C@@H](CC2CCCC2)C(=O)NC2CC2)s1 | 2.43 | 0.35 | -0.53 | -0.57 | -2.59%
CCN(CC)C(=O)[C@@]1(c2ccccc2)C[C@H]1CN [milnacipran] | -4.3 | -3.38 | -4.94 | -0.26 | 1.05%
CC1=C(C(=O)O)N2C(=O)[C@@H](NC(=O)[C@H](N)c3ccccc3)[C@H]2SC1 [cephalexin] | 2.47 | 0.37 | 0.73 | -1.01 | -3.66%
Cc1ccc(NC(=O)c2ccc(CN3CCN(C)CC3)cc2)cc1Nc1nc(-c2cccnc2)cs1 [masitinib] | 1.41 | 0.48 | 1.05 | 1.93 | 44.8% (active)
C[C@@H]1CN(Cc2ncccn2)C[C@H]1c1nc2c(cnn2C2CCOCC2)c(=O)[nH]1 | -1.78 | 1.47 | -0.33 | 1.24 | -2.82%
CN/C(=N\S(=O)(=O)c1ccc(Cl)cc1)N1C[C@H](c2ccccc2)C(c2ccc(Cl)cc2)=N1 (racemic) | -2.29 | -0.66 | -0.25 | 1.24 | -3.73%

Source: the supplement of paper PMC13380429
